# TrxR1 inh = rat TrxR1 inhibition; hit rate 1% among 390,000; Potency, µM (top dose mostly 114 µM), actives largely listed as inhibitors; recombinant rTrxR1, NADPH fluorescence consumption, selenite substrate; AID 588453; O89049; further: nearly all actives have a fitted effect of over 65% in size
# Target sequence (O89049 whole entry, looked up): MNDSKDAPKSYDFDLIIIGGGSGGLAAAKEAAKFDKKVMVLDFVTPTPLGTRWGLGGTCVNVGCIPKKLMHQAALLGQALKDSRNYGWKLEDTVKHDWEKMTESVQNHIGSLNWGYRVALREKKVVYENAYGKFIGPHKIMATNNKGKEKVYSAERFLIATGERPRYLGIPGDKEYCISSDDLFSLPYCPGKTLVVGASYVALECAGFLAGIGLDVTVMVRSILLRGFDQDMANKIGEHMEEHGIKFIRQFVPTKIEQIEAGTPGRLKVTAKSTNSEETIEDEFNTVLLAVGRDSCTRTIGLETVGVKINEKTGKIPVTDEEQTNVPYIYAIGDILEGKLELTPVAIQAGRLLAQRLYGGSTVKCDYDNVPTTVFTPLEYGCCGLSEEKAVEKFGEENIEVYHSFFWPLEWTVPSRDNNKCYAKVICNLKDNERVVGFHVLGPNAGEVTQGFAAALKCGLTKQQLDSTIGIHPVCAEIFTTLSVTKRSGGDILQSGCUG
#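 Rat TrxR1 (90 nM in the dispensed reagent) was pre-reduced with 400 uM NADPH for 5 min at room temperature, then incubated with compound for 15 min. After 400 uM selenite was added, NADPH fluorescence (Ex 340/Em 450 nm) was followed for 8 min.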
# PLK1 PBD inh = blocks phosphopeptide binding to human PLK1 polo-box domain. P53350. Plk1 PBD binding of FITC phosphopeptide, fluorescence polarization. Potency, µM, most hits filed as inhibitors. hit rate 2.8% among 360,000. AID 720504; further: series mostly up to about 57 µM; nearly all actives have a fitted effect of over 65% in size
# IDH1 R132H inh = blocks human mutant IDH1 R132H enzyme | O75874 | IDH1-R132H enzyme, NADPH consumption, diaphorase/resazurin fluorescence | Potency, µM (titrated, usually from 76.6 µM), hits mostly inhibitors | hit rate 0.093% among 390,000 | AID 602179; further: nearly all actives have a fitted effect of over 65% in size
#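 IDH1-R132H (0.5 ug/mL) preincubated 30 min with compound, then NADPH (0.016 mM) and alpha-KG (2 mM) added; 80 min at RT, pH 7.5. Remaining NADPH coupled via diaphorase/resazurin to fluorescence (540/590 nm); concentration-response curves normalized to no-enzyme control.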
# Sfp PPTase inh = Sfp phosphopantetheinyl transferase inhibition; Biochemical Sfp PPTase activity, qHTS; Q9F4F7; Potency, µM, most hits filed as inhibitors; hit rate 3.5% among 310,000;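 further: the enzyme is Sfp with the accession as filed and its product quenches rhodamine fluorescence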
#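 Sfp 15 nM + cpd, 15 min RT; start w/ rhodamine-CoA 5 uM, BHQ-2-YbbR 12.5 uM (final); 50 mM Hepes pH 7.6, 10 mM MgCl2, 0.01% NP-40, 0.01% BSA; read 525/598 nm at 0 and 30 min.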
# TrxR1 substrate = is turned over as a substrate by rat TrxR1; Potency, µM (top dose mostly 114 µM); O89049; hit rate 0.01% among 390,000; purified TrxR1 substrate turnover, NADPH consumption readout; further: nearly all actives have a fitted effect of over 50% in size
#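 Rat TrxR1, dispensed at 90 nM, was prereduced with 400 uM NADPH (final) for 5 min at ~22 deg C, then incubated with compound 15 min before 400 uM selenite. A first-read NADPH fluorescence drop versus no-compound background flagged substrates.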
# VDR inhibitor = blocks the human vitamin D receptor; VDR-SRC2-3 peptide fluorescence polarization, 2 h; Potency, µM, usual class: inhibitors; P11473; hit rate 0.93% among 400,000; AID 504847
#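 Signal is fluorescence polarization, reporting how far test compounds block the interaction of VDR with the SRC2-3 coregulator peptide after a 2 h room-temperature incubation.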
# A number is an active result; n = inactive; u = inconclusive; x = no result shown; ! = not active in a repeat; [ ] = remark or other dose. In the library only some 5.2% were active in any assay of this set; here they are far more common. The call rests on the fitted dose curve; in most records, active means well fitted curve in the direction sought with a large enough effect; inconclusive means small, poorly fitted or top-dose-only effect, or another doubt; inactive means no such curve, though single readings can be large; an effect the other way counts as inactive or inconclusive.
SMILES,TrxR1 inh,PLK1 PBD inh,IDH1 R132H inh,Sfp PPTase inh,TrxR1 substrate,VDR inhibitor
Oc1ccc(CNc2ccccc2)c2cccnc12,u,7.5µM,n,n,n,u
COc1cc(OC)c2c(c1)C(=O)c1cc(OC)cc(OC)c1C2=O,n,n,n,n,n,n
Oc1ccc(N=Cc2cc(Br)c(N3CCOCC3)o2)cc1,31.6µM,n,n,39.8µM,n,n
Cc1cc(O)c(C(c2ccccc2)N2CCC(C)CC2)c(=O)n1Cc1ccco1 (stereo not drawn),n,x,n,x,n,n
Cc1cc(NC(=O)c2ccc([N+](=O)[O-])cc2)no1,n,21.2µM,n,n,n,u
Cc1ccc(S(=O)(=O)NC(=NC(C)C)c2ccccc2)cc1,n,n,n,n,n,n
COC(=O)c1sccc1NC(=O)c1c(Cl)cccc1Cl,n,n,n,n,n,n
CCOC(=O)c1ccc(N2CSC3=C(C#N)C(c4ccc(OC)cc4OC)CC(=O)N3C2)cc1 (stereo not drawn),n,n,n,20µM,n,n
CCOc1ccc(NC(=O)c2cccnc2C(=O)O)cc1,n,n,n,56µM,n,n
CCN(CC)c1ccc(C(=O)N2CCN(Cc3ccccc3)CC2)cc1,n,u,n,n,n,n
Cc1c(C(=O)NCc2ccccc2Cl)sc2nc3n(c(=O)c12)CCC3,n[11.4 µM],x,n,x,n,n
CCc1cccc(NS(=O)(=O)c2ccc3c(c2)N(CC(=O)OC)C(=O)CS3)c1,n,x,n,x,n,n
Cc1cc(NS(=O)(=O)c2ccccc2)cc(Cl)c1O,u,n,n,79.4µM,n,n
CCCS(=O)(=O)c1ncc(Cl)c(C(=O)N(Cc2ccccc2)Cc2ccco2)n1,1.78µM,x,n,x,n[0.457 µM],22.4µM
CCc1ccccc1N1CC23C=CC(O2)C(C(=O)O)C3C1=O (stereo not drawn),n,26.7µM,n,n,n,89.1µM
CS(=O)(=O)Nc1ccccc1Oc1ccccc1,n,n,n,n,n,n
CN1CCN(CC(=O)c2ccccc2F)CC1,u,n,n,56.2µM,n,n
O=C(Nc1ccc(S(=O)(=O)Nc2nccs2)cc1)c1cc(-c2ccccc2Cl)nc2ccccc12,n,30µM,n,n,n,n
O=C(Nc1ccc(F)cc1)Nc1ccc(N2CCOCC2)c2nonc12,n,n,n,n,n,n
CC(C)(C)c1ccc(S(=O)(=O)NC(=O)C2(C)CCN2C(=O)CC2CCCCC2)cc1 (stereo not drawn),x,n,x,x,x,x
CCOC(=O)c1c(C)[nH]c(C(=O)/C(C#N)=C/c2ccc(OC(F)F)c(OC)c2)c1C,n,4.7µM,n,n,n,u
Brc1ccccc1C1=Nn2c(nnc2-c2ccco2)SC1,u,n,n,n,n,n
CS(=O)(=O)Nc1ccc(C2=NN(S(C)(=O)=O)C(c3ccccc3)C2)cc1 (stereo not drawn),79µM,n,n,n,n,n
O=C(CCS(=O)(=O)c1ccc(Br)cc1)Nc1cc(F)ccc1F,35µM,u,n,n,n,n
O=C(Cn1nnc(-c2ccccc2NC(=O)c2cccs2)n1)Nc1ccccc1,n,n,n,u,n,n
SMILES,TrxR1 inh,PLK1 PBD inh,IDH1 R132H inh,Sfp PPTase inh,TrxR1 substrate,VDR inhibitor
O=CN1c2ccccc2CSc2ccccc21,n,n,n,x,n,n
CC1(C)CC(=O)C(C(C2=C(O)CC(C)(C)CC2=O)c2cccs2)C(=O)C1 (stereo not drawn),6.3µM,4.7µM,n,22µM,n,50µM
CC1=CC(C)(C)N(C(=O)CNC2CCCCC2)c2cc(C)ccc21,n,n,n,79µM,n,n
CCn1c(N)c(C(=O)NCc2ccc3c(c2)OCO3)sc1=S,n,23.8µM,n,44.7µM,n,n
CCc1ccc(C(=O)CC2(O)C(=O)N(CCc3ccccc3)c3ccc(Cl)cc32)cc1 (stereo not drawn),n,x,n,x,n,n
CCOC(=O)c1c(-c2ccc(C)o2)csc1NC(=O)CN1CCN(CC)CC1,4.5µM,u,n,n,n,n
Cc1ccc(NC(=O)CSc2nncn2N)cc1C,n,n,n,n,n,n
CSc1ccc(-c2nc(CN3CCCCC3c3cccnc3)c(C)o2)cc1 (stereo not drawn),n,n,n,n,n,n
COc1ccc2[nH]c(=O)c(CNc3ccccc3)cc2c1,u,u,n,50.1µM,n,n
c1ccc(COC[C@@H]2CO2)cc1,x,x,x,n,x,n
Cc1cccc(-n2cc[nH]c2=S)c1,n,n,n,56.2µM,n,n
COc1ccc(CNC(=O)c2ccc(S(=O)(=O)N3CC(C)CC(C)C3)cc2)cc1OC (stereo not drawn),n,n,n,x,n,n
COc1ccc(/C=N/c2sc3c(c2C#N)CCN(Cc2ccccc2)C3)c(O)c1,x,x,x,n,x,x
COc1ccc(C2=Nn3c(nnc3-c3ccccc3C)SC2)cc1,x,x,x,44.7µM,x,x
COc1ccc(Cl)cc1CC1(C)C(=O)Nc2ccc(S(=O)(=O)NC3CCCCC3)cc21 (stereo not drawn),x,n,x,x,x,x
COc1ccc(NC(=O)CSc2n[nH]c(-c3ccccc3)n2)cc1Cl,n,x,n,x,n,n
CCN(c1ccc(OC)cc1)S(=O)(=O)c1nnc(NC(=O)COc2ccc(C)cc2)s1,n,n,n,n,n,n
O=C(CCc1ccccc1)Nc1nnc(-c2ccccn2)o1,n,n,n,n,n,n
CC1(C)CC(=O)/C(=C(\O)Cc2ccccc2)C(=NCCCCCC(=O)O)C1,n,n,n,n,n,u
O=C1CNC(=S)N1CCc1ccc(O)c(O)c1,u,n,n,45µM,n,n
CCC(CC)c1nnc(NC(=O)COc2ccc3c(c2)OCO3)s1,n,13µM,n,25µM,n,79µM
COC(=O)c1ccccc1N=C(SC)N(C)C,n,30µM,n,n,n,u
O=C(COC(=O)c1cc(-c2ccc(Cl)s2)nc2ccccc12)NCc1ccco1,u,u,n,12.6µM,n,79.4µM
CCCNC(=O)C1(C)CCN(C(=O)c2sccc2C)C1 (stereo not drawn),x,n,x,x,x,x
CC1(C)CC(Nc2ccc(Nc3ccccc3)cc2)CC(C)(C)N1,u,n,n,20µM,n,u
O=C(CSc1nc2ccc(Nc3nc(N4CCCC4)nc(N4CCCC4)n3)cc2s1)NCc1ccco1,n,n,n,u,n,n
CCN(CC)CCN(Cc1cc2cc(C)cc(C)c2[nH]c1=O)C(=S)NCc1ccco1,n,n,n,n,n,n
CCN(CC)CCC(c1ccc(N(C)C)cc1)c1c(OC)cc(OC)c2c1OC(=O)CC2c1ccc(N(C)C)cc1 (stereo not drawn),u,x,x,n,n,n
CC(C)c1cc[n+](-c2nc([O-])sc2C=O)cc1,n,u,n,40µM,n,n
CCOC(=O)Cc1nnc(NC(=O)C(CC)Sc2nc(C)cc(=O)[nH]2)s1 (stereo not drawn),n,21µM,n,n,n,u

# High-throughput results deposited in PubChem by National Center for Advancing Translational Sciences (NCATS).
